For 40 compounds, Potency and activity change, negative = inhibition results are on record in PubChem BioAssay (NCATS).

Structures are written as SMILES. Records with an inconclusive call do not appear. Entries that show only a call come without a potency. Values without a mark were called inactive. The source made the active and inactive calls. The call rests on the fitted dose curve; in most records, active means well fitted inhibition curve with a large enough effect; inconclusive means small, poorly fitted or top-dose-only effect; inactive means no such curve, though single readings can be large or run the other way.

Chain of Rap guanine nucleotide exchange factor 4 (Homo sapiens) (Q8WZA2 whole entry, looked up): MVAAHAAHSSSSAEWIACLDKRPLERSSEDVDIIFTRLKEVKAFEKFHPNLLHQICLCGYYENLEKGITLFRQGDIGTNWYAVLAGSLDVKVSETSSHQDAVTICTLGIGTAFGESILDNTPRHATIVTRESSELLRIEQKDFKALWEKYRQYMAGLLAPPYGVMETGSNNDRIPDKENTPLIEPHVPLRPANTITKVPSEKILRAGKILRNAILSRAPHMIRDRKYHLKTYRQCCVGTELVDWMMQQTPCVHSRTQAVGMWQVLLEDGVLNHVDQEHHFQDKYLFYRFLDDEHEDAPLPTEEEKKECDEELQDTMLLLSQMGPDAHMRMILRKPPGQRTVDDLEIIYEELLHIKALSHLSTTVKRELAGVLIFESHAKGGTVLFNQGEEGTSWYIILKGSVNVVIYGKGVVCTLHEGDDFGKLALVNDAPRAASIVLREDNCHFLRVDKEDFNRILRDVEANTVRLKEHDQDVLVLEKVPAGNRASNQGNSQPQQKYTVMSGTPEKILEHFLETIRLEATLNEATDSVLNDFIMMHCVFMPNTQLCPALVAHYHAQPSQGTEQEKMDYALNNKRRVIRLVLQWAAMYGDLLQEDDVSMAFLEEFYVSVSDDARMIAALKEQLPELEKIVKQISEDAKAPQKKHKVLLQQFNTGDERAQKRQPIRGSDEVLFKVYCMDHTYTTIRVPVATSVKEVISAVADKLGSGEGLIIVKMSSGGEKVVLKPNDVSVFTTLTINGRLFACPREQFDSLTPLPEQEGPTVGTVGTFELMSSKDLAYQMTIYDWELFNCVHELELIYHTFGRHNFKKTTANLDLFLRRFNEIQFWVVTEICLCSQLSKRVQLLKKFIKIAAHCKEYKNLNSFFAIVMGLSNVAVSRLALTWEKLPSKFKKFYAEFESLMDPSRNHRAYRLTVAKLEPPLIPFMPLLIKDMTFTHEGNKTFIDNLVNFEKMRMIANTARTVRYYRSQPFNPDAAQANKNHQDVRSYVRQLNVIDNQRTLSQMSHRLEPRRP

The first assay concerns the target Rap guanine nucleotide exchange factor 4 (Homo sapiens) (UniProt Q8WZA2). Put plainly: Confirmatory qHTS for antagonist of cAMP-regulated guanine nucleotide exchange factor 4 (EPAC2) (AID 1645885). Further: nearly all actives have a fitted effect of over 25% in size. Further: potency means the concentration at half of the fitted maximal effect. To be noted: EPAC2 Rap1B-BODIPY-GDP exchange fluorescence, biochemical; series mostly up to 12.7 µM. On the technique in general: Quantitative high-throughput screening tests each substance at several concentrations.
On to `CNc1ccc(/C=C(\CCC(=O)O)c2nc3ccccc3s2)cc1[N+](=O)[O-]`, for which the Potency entry is “inactive”.

`O=C(O)CC/C(=C\c1cccc(NC(=O)c2ccccc2Cl)c1)c1nc2ccccc2s1`: the Potency entry is “inactive”.

On to `CCOc1cc(/C=C2\SC(=Nc3ccc(CC)cc3)NC2=O)ccc1OCC(=O)O`, for which the Potency entry is “inactive”.

Turning to `COc1ccc(C(=O)NCCn2cc(SCC(=O)NCCc3ccc(OC)c(OC)c3)c3ccccc32)cc1`, the Potency entry is “inactive”.

Take `N#C/C(=C\c1ccc(Sc2ccccc2)o1)c1nc2ccccc2[nH]1`: the Potency result is “inactive”.

Consider `O=[N+]([O-])c1ccc(NS(=O)(=O)c2ccccc2)c(Cl)c1`, for which the Potency entry is “inactive”.

Take `Cc1ccc(NS(=O)(=O)c2cccc3cccnc23)c(Cl)c1`: the Potency entry is “inactive”.

With `S=c1[nH]nc(-c2cc(-c3ccccc3)n[nH]2)n1/N=C/c1ccc(Cl)c(Cl)c1`, the Potency result was “inactive”.

Regarding `CCOc1ccc(/C=C2\SC(=S)N(NS(=O)(=O)c3ccccc3)C2=O)cc1OC`, the Potency was 37.9 µM (active).

Regarding `O=C1N(Cc2ccccc2Cl)c2ccccc2C1(O)c1c[nH]c2ccccc12` (stereo not given), the Potency result is “inactive”.

`Cc1cccn2c(=O)c(/C=C(\C#N)c3nc4ccccc4n3C)c(Oc3ccc(Br)cc3)nc12`: the Potency result is “inactive”.

In the case of `Cc1cc(=O)n(Cc2ccccc2)c2c1c(C)nn2C`, the Potency entry was “inactive”.

For `CCc1ccc(N=C2NC(=O)/C(=C/c3ccc(OCC(=O)O)cc3)S2)cc1`, the Potency entry is “inactive”.

For the compound `Oc1ccc(NCc2cccc(OCc3ccc(F)cc3)c2)cc1`, the Potency result was “inactive”.

With `O=C(O)CC/C(=C\c1ccc(N2CCCC2)c([N+](=O)[O-])c1)c1nc2ccccc2s1`, the Potency result was “inactive”.

`COc1ccc(C(=O)c2ccc(Br)cc2)c(OC)c1OC`: the Potency was 6.01 µM (active).

With `CC1=CC(=C(C#N)c2nc3ccccc3s2)C=C(C)N1Cc1ccco1`, the Potency entry is “inactive”.

Regarding `CC1(C)CC2CC(C)(CN2C(=O)c2cc(-c3ccccc3O)on2)C1` (stereo not given), the Potency entry was “inactive”.

Turning to `CC(/C=C1\SC(=S)N(c2ccc(C(=O)O)cc2)C1=O)=C\c1ccccc1`, the Potency result is “inactive”.

Take `COC(/C(=N/O)c1ccc(Cl)cc1)c1ccccc1` (stereo not given): the Potency entry was “inactive”.

As for `COc1ccc(CCn2c(O)cc3nn(-c4nc5ccccc5s4)c(=O)c-3c2C)cc1`, the Potency entry was “inactive”.

Regarding `CCOC(=O)c1cc(-c2ccc(/C=C3/C(=O)N(c4ccc(C(=O)O)cc4)N=C3C)o2)ccc1Cl`, the Potency result was “inactive”.

`COc1cc(/C=C2\CCn3c2nc2cc(C(=O)O)ccc2c3=O)ccc1OC(F)F`: the Potency entry was “inactive”.

Regarding `Cc1ccc(N2C(=O)c3ccccc3C2Nc2ccccc2F)nc1` (stereo not given), the Potency result was “inactive”.

Take `Cc1c(CCC(=O)O)c(=O)oc2cc(OCc3ccccc3Br)ccc12`: the Potency is 84.9 µM (active).

As to `Cc1cc(Br)cn2c(Cc3ccsc3)c(-c3ccco3)nc12`, the Potency result is “inactive”.

For `Cn1c(SCC(=O)Nc2cccc(C(=O)O)c2)nnc1-c1cc2cc(Br)ccc2o1`, the Potency result was “inactive”.

As to `COc1ccc2cc(-c3nc(Cl)c4c5c(sc4n3)CCCC5)c(=O)oc2c1`, the Potency result is “inactive”.

For `COc1ccc2c(c1)C(SCC(=O)NCCc1ccc(Cl)cc1)CC(C)(C)O2` (stereo not given), the Potency result is “inactive”.

`Cc1nc(C)c(-c2csc(Nc3ccc(C(=O)O)c(O)c3)n2)s1`: the Potency entry was “inactive”.

On to `O=c1oc2c3c(ccc2c2ccccc12)OCN(Cc1cccc(Cl)c1)C3`, for which the Potency entry is “inactive”.

Regarding `O=C(c1ccccc1Br)N(Cc1ccccc1)c1ccccc1`, the Potency result was “inactive”.

For `NC(N)=N/N=C/c1ccc(OCc2ccc(Cl)cc2Cl)cc1`, the Potency result is “inactive”.

Turning to `COc1ccc(S(=O)(=O)Nc2ccc(F)cc2)c(C)c1C`, the Potency is 5.36 µM (active).

Turning to `COc1cc2ccccc2cc1C(=O)NC(=S)Nc1cccc(C(=O)O)c1`, the Potency entry was “inactive”.

On to `O=C(O)COc1ccccc1/C=N/Nc1ccc(S(=O)(=O)Nc2ccc(Cl)cc2)cc1[N+](=O)[O-]`, for which the Potency entry is “inactive”.

Turning to `O=C(Nc1cccc(C(F)(F)F)c1)C1Cc2c(-c3ccccc3)ccnc2O1` (stereo not given), the Potency result is “inactive”.

On to `COc1ccc(OC)c(C2=CC(=O)C[C@H](c3ccc4c(c3)OCO4)C2)c1`, for which the Potency entry is “inactive”.

Consider `O=C(CSc1ncnc2[nH]ncc12)Nc1cccc(Oc2ccccc2)c1`, for which the Potency result is “inactive”.

Regarding `COc1ccc(C2Nc3ccccc3-c3cc(C)nn32)c(OC)c1` (stereo not given), the Potency entry was “inactive”.

For a further assay, the target named is Rap guanine nucleotide exchange factor 3 (Homo sapiens) (UniProt O95398). Description: Counterscreen qHTS for antagonist of cAMP-regulated guanine nucleotide exchange factor 3 (EPAC1) (AID 1645888).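 Further: fluorescence loss as bound BODIPY-GDP is released from Rap1B.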 Conditions: Rap1B-BODIPY-GDP nucleotide exchange, fluorescence; series mostly up to 154 µM. The essentials: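 Rap1B-BODIPY-GDP 250 nM + GDP 50 uM; cpds 7-pt, final 9.74 nM–152 uM (activator mode) or from 7.32 nM upwards (inhibitor mode); RT; FI 480/540 nm at 5 and 30 min, then ± cAMP, reread.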
Chain of Rap guanine nucleotide exchange factor 3 (Homo sapiens) (O95398 whole entry, looked up): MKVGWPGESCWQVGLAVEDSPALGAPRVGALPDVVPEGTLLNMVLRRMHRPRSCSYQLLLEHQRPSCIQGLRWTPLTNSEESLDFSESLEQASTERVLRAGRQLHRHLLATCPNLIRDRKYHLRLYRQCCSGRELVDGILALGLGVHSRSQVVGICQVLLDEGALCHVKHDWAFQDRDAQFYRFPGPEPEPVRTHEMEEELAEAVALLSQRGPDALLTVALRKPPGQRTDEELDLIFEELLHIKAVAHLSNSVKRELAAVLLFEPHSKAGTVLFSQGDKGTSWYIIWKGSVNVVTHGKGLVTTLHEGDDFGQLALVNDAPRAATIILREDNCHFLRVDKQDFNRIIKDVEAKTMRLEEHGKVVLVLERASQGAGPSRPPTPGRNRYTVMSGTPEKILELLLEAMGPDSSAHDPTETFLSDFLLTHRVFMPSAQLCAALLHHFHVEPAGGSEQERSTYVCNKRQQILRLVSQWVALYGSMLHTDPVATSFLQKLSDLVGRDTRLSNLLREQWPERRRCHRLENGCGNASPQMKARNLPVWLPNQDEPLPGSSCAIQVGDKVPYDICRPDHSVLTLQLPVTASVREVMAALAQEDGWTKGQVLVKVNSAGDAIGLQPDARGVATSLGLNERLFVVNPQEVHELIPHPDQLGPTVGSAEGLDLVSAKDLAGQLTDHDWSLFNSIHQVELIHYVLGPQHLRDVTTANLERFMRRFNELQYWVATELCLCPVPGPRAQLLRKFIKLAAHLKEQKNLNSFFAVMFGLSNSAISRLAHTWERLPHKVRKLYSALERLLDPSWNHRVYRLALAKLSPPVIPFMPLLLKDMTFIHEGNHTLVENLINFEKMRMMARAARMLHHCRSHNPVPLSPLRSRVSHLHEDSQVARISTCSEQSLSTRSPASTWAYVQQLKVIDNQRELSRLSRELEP
In general terms: Counterscreens check selectivity or assay interference.
Consider `CNc1ccc(/C=C(\CCC(=O)O)c2nc3ccccc3s2)cc1[N+](=O)[O-]`, for which the activity change, negative = inhibition is -16.8% [at 30.8 µM].

As to `O=C(O)CC/C(=C\c1cccc(NC(=O)c2ccccc2Cl)c1)c1nc2ccccc2s1`, the Potency result is “inactive”.

In the case of `CCOc1cc(/C=C2\SC(=Nc3ccc(CC)cc3)NC2=O)ccc1OCC(=O)O`, the Potency result is “inactive”.

As for `COc1ccc(C(=O)NCCn2cc(SCC(=O)NCCc3ccc(OC)c(OC)c3)c3ccccc32)cc1`, the Potency entry was “inactive”.

For `N#C/C(=C\c1ccc(Sc2ccccc2)o1)c1nc2ccccc2[nH]1`, the Potency entry is “inactive”.

For `O=[N+]([O-])c1ccc(NS(=O)(=O)c2ccccc2)c(Cl)c1`, the Potency entry was “inactive”.

For the compound `Cc1ccc(NS(=O)(=O)c2cccc3cccnc23)c(Cl)c1`, the Potency entry was “inactive”.

For `S=c1[nH]nc(-c2cc(-c3ccccc3)n[nH]2)n1/N=C/c1ccc(Cl)c(Cl)c1`, the activity change, negative = inhibition is -11.9% [at 30.8 µM].

In the case of `CCOc1ccc(/C=C2\SC(=S)N(NS(=O)(=O)c3ccccc3)C2=O)cc1OC`, the Potency result was “inactive”.

For `O=C1N(Cc2ccccc2Cl)c2ccccc2C1(O)c1c[nH]c2ccccc12` (stereo not given), the Potency result was “inactive”.

With `Cc1cccn2c(=O)c(/C=C(\C#N)c3nc4ccccc4n3C)c(Oc3ccc(Br)cc3)nc12`, the Potency result is “inactive”.

As to `Cc1cc(=O)n(Cc2ccccc2)c2c1c(C)nn2C`, the Potency entry is “inactive”.

Turning to `CCc1ccc(N=C2NC(=O)/C(=C/c3ccc(OCC(=O)O)cc3)S2)cc1`, the activity change, negative = inhibition was -19.4% [at 30.8 µM].

As for `Oc1ccc(NCc2cccc(OCc3ccc(F)cc3)c2)cc1`, the activity change, negative = inhibition was -11.4% [at 30.8 µM].

For `O=C(O)CC/C(=C\c1ccc(N2CCCC2)c([N+](=O)[O-])c1)c1nc2ccccc2s1`, the Potency result was “inactive”.

As to `COc1ccc(C(=O)c2ccc(Br)cc2)c(OC)c1OC`, the Potency result is “inactive”.

On to `CC1=CC(=C(C#N)c2nc3ccccc3s2)C=C(C)N1Cc1ccco1`, for which the Potency result is “inactive”.

Take `CC1(C)CC2CC(C)(CN2C(=O)c2cc(-c3ccccc3O)on2)C1` (stereo not given): the activity change, negative = inhibition is 5.82% [at 30.8 µM].

`CC(/C=C1\SC(=S)N(c2ccc(C(=O)O)cc2)C1=O)=C\c1ccccc1`: the activity change, negative = inhibition was 1.04% [at 30.8 µM].

On to `COC(/C(=N/O)c1ccc(Cl)cc1)c1ccccc1` (stereo not given), for which the activity change, negative = inhibition is -2% [at 30.8 µM].

Regarding `COc1ccc(CCn2c(O)cc3nn(-c4nc5ccccc5s4)c(=O)c-3c2C)cc1`, the Potency entry is “inactive”.

On to `CCOC(=O)c1cc(-c2ccc(/C=C3/C(=O)N(c4ccc(C(=O)O)cc4)N=C3C)o2)ccc1Cl`, for which the Potency entry is “inactive”.

Consider `COc1cc(/C=C2\CCn3c2nc2cc(C(=O)O)ccc2c3=O)ccc1OC(F)F`, for which the Potency entry is “inactive”.

Consider `Cc1ccc(N2C(=O)c3ccccc3C2Nc2ccccc2F)nc1` (stereo not given), for which the activity change, negative = inhibition was 13.9% [at 30.8 µM].

Turning to `Cc1c(CCC(=O)O)c(=O)oc2cc(OCc3ccccc3Br)ccc12`, the Potency entry is “inactive”.

For `Cc1cc(Br)cn2c(Cc3ccsc3)c(-c3ccco3)nc12`, the activity change, negative = inhibition was 4.94% [at 30.8 µM].

Take `Cn1c(SCC(=O)Nc2cccc(C(=O)O)c2)nnc1-c1cc2cc(Br)ccc2o1`: the Potency result is “inactive”.

As for `COc1ccc2cc(-c3nc(Cl)c4c5c(sc4n3)CCCC5)c(=O)oc2c1`, the Potency result is “inactive”.

Consider `COc1ccc2c(c1)C(SCC(=O)NCCc1ccc(Cl)cc1)CC(C)(C)O2` (stereo not given), for which the activity change, negative = inhibition is 8.95% [at 30.8 µM].

For the compound `Cc1nc(C)c(-c2csc(Nc3ccc(C(=O)O)c(O)c3)n2)s1`, the Potency result was “inactive”.

Take `O=c1oc2c3c(ccc2c2ccccc12)OCN(Cc1cccc(Cl)c1)C3`: the Potency result was “inactive”.

Regarding `O=C(c1ccccc1Br)N(Cc1ccccc1)c1ccccc1`, the activity change, negative = inhibition was -1.15% [at 30.8 µM].

Turning to `NC(N)=N/N=C/c1ccc(OCc2ccc(Cl)cc2Cl)cc1`, the activity change, negative = inhibition is 10.5% [at 30.8 µM].

With `COc1ccc(S(=O)(=O)Nc2ccc(F)cc2)c(C)c1C`, the Potency entry is “inactive”.

Regarding `COc1cc2ccccc2cc1C(=O)NC(=S)Nc1cccc(C(=O)O)c1`, the activity change, negative = inhibition was -9.48% [at 30.8 µM].

Take `O=C(O)COc1ccccc1/C=N/Nc1ccc(S(=O)(=O)Nc2ccc(Cl)cc2)cc1[N+](=O)[O-]`: the activity change, negative = inhibition was -8.36% [at 30.8 µM].

On to `O=C(Nc1cccc(C(F)(F)F)c1)C1Cc2c(-c3ccccc3)ccnc2O1` (stereo not given), for which the activity change, negative = inhibition was -3.59% [at 30.8 µM].

As for `COc1ccc(OC)c(C2=CC(=O)C[C@H](c3ccc4c(c3)OCO4)C2)c1`, the activity change, negative = inhibition was -6.17% [at 30.8 µM].

Consider `O=C(CSc1ncnc2[nH]ncc12)Nc1cccc(Oc2ccccc2)c1`, for which the activity change, negative = inhibition was -9.96% [at 30.8 µM].

As for `COc1ccc(C2Nc3ccccc3-c3cc(C)nn32)c(OC)c1` (stereo not given), the Potency result is “inactive”.
